Active and inactive are the calls of the source. How the source made its calls: active means hit-call score of the fitted dose curve at least 0.9, where 1 is the maximum; inactive means score below 0.9.
What was measured:
[1] = read-out: Thrombomodulin, THBD (gene 7056); assay: BSK_CASM3C_Thrombomodulin: BioMAP Diversity Plus: CASM3C Assay for Thrombomodulin Biomarker Activity (AID 2283051); settings: primary human coronary artery smooth muscle cells; actives raise or lower the signal;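 further: thrombomodulin protein level measured by ELISA 24 h after dosing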
[2] = read-out: Tissue Factor, F3 (gene 2152); assay: BSK_CASM3C_TissueFactor: BioMAP Diversity Plus: CASM3C Assay for Tissue Factor Biomarker Activity (AID 2283052); settings: primary human coronary artery smooth muscle cells; actives raise or lower the signal;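 further: cell surface tissue factor protein level read by ELISA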
[3] = read-out: Interferon-gamma inducible Protein 10 (IP10), CXCL10 (gene 3627); assay: BSK_hDFCGF_IP10: BioMAP Diversity Plus: hDFCGF Assay for Interferon-gamma inducible Protein 10 (IP10) Biomarker Activity (AID 2283053); settings: primary human foreskin fibroblasts; actives raise or lower the signal
In short: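 ELISA quantification of IP-10 after a 24 h chemical exposure of human dermal foreskin fibroblast primary cultures. Both increases and decreases versus DMSO fitted.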

[4] = read-out: Urokinase-type plasminogen activator receptor (uPAR), PLAUR (gene 5329); assay: BSK_CASM3C_uPAR: BioMAP Diversity Plus: CASM3C Assay for Urokinase-type plasminogen activator receptor (uPAR) Biomarker Activity (AID 2283054); settings: primary human coronary artery smooth muscle cells; actives raise or lower the signal;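 further: cell-surface uPAR protein level quantified by ELISA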
[5] = read-out: Vascular cell adhesion molecule 1 (VCAM1), VCAM1 (gene 7412); assay: BSK_CASM3C_VCAM1: BioMAP Diversity Plus: CASM3C Assay for Vascular cell adhesion molecule 1 (VCAM1) Biomarker Activity (AID 2283055); settings: primary human coronary artery smooth muscle cells; actives raise or lower the signal;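 further: VCAM-1 protein level quantified by ELISA on the cells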
[6] = read-out: Collagen III, COL3A1 (gene 1281); assay: BSK_hDFCGF_CollagenIII: BioMAP Diversity Plus: hDFCGF Assay for Collagen III Biomarker Activity (AID 2283056); settings: primary human foreskin fibroblasts; actives raise or lower the signal
In short: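 Human foreskin primary fibroblasts were exposed to test chemicals for 24 h, after which collagen III was quantified by ELISA. Activity was fitted bidirectionally against DMSO as negative control and baseline.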

[7] = read-out: Epidermal growth factor receptor (EGFR), EGFR (gene 1956); assay: BSK_hDFCGF_EGFR: BioMAP Diversity Plus: hDFCGF Assay for Epidermal growth factor receptor (EGFR) Biomarker Activity (AID 2283057); settings: primary human foreskin fibroblasts; actives raise or lower the signal
In short: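 EGFR levels by ELISA in human dermal fibroblast cultures, 24 h post-treatment, fitted bidirectionally versus DMSO. Parallel wells stained with sulforhodamine B to detect overt cytotoxicity.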

[8] = read-out: Interleukin-8 (IL8), CXCL8 (gene 3576); assay: BSK_hDFCGF_IL8: BioMAP Diversity Plus: hDFCGF Assay for Interleukin-8 (IL8) Biomarker Activity (AID 2283058); settings: primary human foreskin fibroblasts; actives raise or lower the signal
In short: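 hDFCGF human dermal fibroblasts; 24 h chemical exposure; IL-8 by ELISA; bidirectional curve fit vs DMSO baseline; gain or loss of signal scored.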

[9] = BSK_hDFCGF_Proliferation: Cell Proliferation Assessment in the BioMAP Diversity Plus: hDFCGF Assay (AID 2283059); settings: primary human foreskin fibroblasts;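 further: curves fitted for both rise and fall of signal versus DMSO baseline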
In short: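 Steps: dose primary human dermal fibroblasts (foreskin); […] fix in 10% TCA; stain with 0.1% SRB; read 560 nm; fit gain or loss of signal against DMSO.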

[10] = read-out: Macrophage colony-stimulating factor (MCSF), CSF1 (gene 1435); assay: BSK_hDFCGF_MCSF: BioMAP Diversity Plus: hDFCGF Assay for Macrophage colony-stimulating factor (MCSF) Biomarker Activity (AID 2283060); settings: primary human foreskin fibroblasts; actives raise or lower the signal
In short: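 Human foreskin primary fibroblasts were treated with test chemical for 24 h, and M-CSF was then measured by ELISA. Data were fitted bidirectionally against DMSO as the negative control and activity baseline.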

[11] = BSK_hDFCGF_SRB: Viability Assessment in the BioMAP Diversity Plus: hDFCGF Assay (AID 2283061); settings: primary human foreskin fibroblasts;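 further: cells exposed to compound for 24 h before the read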
In short: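 Human foreskin primary fibroblasts were treated with compound and assessed 24 h after dosing. Total protein was measured by sulforhodamine B staining (0.1% SRB after 10% TCA fixation, 560 nm read) as a cytotoxicity marker, with bidirectional fitting against DMSO baseline.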

[12] = read-out: TIMP metallopeptidase inhibitor 1 (TIMP1), TIMP1 (gene 7076); assay: BSK_hDFCGF_TIMP1: BioMAP Diversity Plus: hDFCGF Assay for TIMP metallopeptidase inhibitor 1 (TIMP1) Biomarker Activity (AID 2283062); settings: primary human foreskin fibroblasts; actives raise or lower the signal
In short: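 Primary human foreskin fibroblasts in the hDFCGF system were dosed with compound for 24 h, then TIMP-1 was measured by ELISA. Activity was fitted bidirectionally relative to DMSO control; parallel SRB staining assessed cytotoxicity.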

[13] = read-out: Monokine induced gamma interferon (MIG), CXCL9 (gene 4283); assay: BSK_hDFCGF_MIG: BioMAP Diversity Plus: hDFCGF Assay for Monokine induced gamma interferon (MIG) Biomarker Activity (AID 2283063); settings: primary human foreskin fibroblasts; actives raise or lower the signal
In short: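 ELISA read-out of MIG from primary human dermal fibroblasts 24 h post-dosing. Gain or loss of signal fitted bidirectionally, DMSO as baseline.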

[14] = read-out: Plasminogen activator inhibitor-1 (PAI1), SERPINE1 (gene 5054); assay: BSK_hDFCGF_PAI1: BioMAP Diversity Plus: hDFCGF Assay for Plasminogen activator inhibitor-1 (PAI1) Biomarker Activity (AID 2283066); settings: primary human foreskin fibroblasts; actives raise or lower the signal
In short: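 PAI-1 levels in human dermal foreskin fibroblasts were quantified by ELISA 24 h after dosing, with gain or loss analysed against DMSO. Overt cytotoxicity was checked by sulforhodamine B total-protein staining in parallel cultures.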

[15] = read-out: Intercellular Adhesion Molecule 1 (ICAM1), ICAM1 (gene 3383); assay: BSK_KF3CT_ICAM1: BioMAP Diversity Plus: KF3CT Assay for Intercellular Adhesion Molecule 1 (ICAM1) Biomarker Activity (AID 2283067); settings: primary human keratinocytes with fibroblasts; actives raise or lower the signal
In short: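 Human keratinocyte plus foreskin fibroblast primary co-culture was exposed to chemical for 24 h. ICAM-1 was then quantified by ELISA, and the data were fit bidirectionally against DMSO as the negative control and baseline.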

[16] = read-out: Interferon-gamma inducible Protein 10 (IP10), CXCL10 (gene 3627); assay: BSK_KF3CT_IP10: BioMAP Diversity Plus: KF3CT Assay for Interferon-gamma inducible Protein 10 (IP10) Biomarker Activity (AID 2283068); settings: primary human keratinocytes with fibroblasts; actives raise or lower the signal
In short: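 KF3CT co-culture (keratinocytes + foreskin fibroblasts), 24 h compound, IP-10 by ELISA; bidirectional fit vs DMSO baseline.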

[17] = BSK_KF3CT_SRB: Viability Assessment in the BioMAP Diversity Plus: KF3CT Assay (AID 2283069); settings: primary human keratinocytes with fibroblasts
In short: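 Cytotoxicity was gauged by SRB staining (0.1% SRB, 10% TCA fixation, 560 nm) of parallel cultures at 24 h. The cells were primary human skin keratinocytes co-cultured with fibroblasts, and activity was fitted in both directions against DMSO.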

[18] = read-out: Interleukin-1 alpha (IL1a), IL1A (gene 3552); assay: BSK_KF3CT_IL1a: BioMAP Diversity Plus: KF3CT Assay for Interleukin-1 alpha (IL1a) Biomarker Activity (AID 2283070); settings: primary human keratinocytes with fibroblasts; actives raise or lower the signal
In short: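 IL-1a was detected by ELISA 24 h after chemical treatment of a co-culture of human skin keratinocytes and foreskin fibroblasts. Gain or loss of signal was fitted against the DMSO baseline.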

[19] = read-out: Vascular cell adhesion molecule 1 (VCAM1), VCAM1 (gene 7412); assay: BSK_hDFCGF_VCAM1: BioMAP Diversity Plus: hDFCGF Assay for Vascular cell adhesion molecule 1 (VCAM1) Biomarker Activity (AID 2283065); settings: primary human foreskin fibroblasts; actives raise or lower the signal
In short: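 Primary human foreskin fibroblasts (hDFCGF system) were dosed with chemical and VCAM-1 was measured by ELISA 24 h later. Bidirectional curve fitting used DMSO as negative control and activity baseline.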

[20] = read-out: Matrix Metallopeptidase 1 (MMP1), MMP1 (gene 4312); assay: BSK_hDFCGF_MMP1: BioMAP Diversity Plus: hDFCGF Assay for Matrix Metallopeptidase 1 (MMP1) Biomarker Activity (AID 2283064); settings: primary human foreskin fibroblasts; actives raise or lower the signal
In short: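 MMP1 levels quantified by ELISA 24 h after dosing human dermal fibroblast cultures, with parallel SRB total-protein staining for overt cytotoxicity. Data fitted in both directions against DMSO baseline.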

Measured: AC50

CC(C=O)Cc1ccc(C(C)(C)C)cc1 (stereo not given)
active: [2] 20 µM | [4] 33.7 µM | [5] 27.3 µM | [7] 32.1 µM | [9] 29.1 µM | [10] 29.5 µM | [11] 35.5 µM | [12] 31.9 µM | [14] 27.4 µM
inactive: [1] | [3] | [6] | [8] | [13] | [15] | [16] | [17] | [18]

CC(=O)Nc1ccc(C(=O)CCl)cc1
inactive: [1] | [7] | [17]
active: [2] 3.97 µM | [3] 9.56 µM | [4] 5.2 µM | [5] 4.84 µM | [6] 7.2 µM | [8] 9.4 µM | [9] 3.18 µM | [10] 8.76 µM | [11] 11.2 µM | [12] 7.91 µM | [13] 9.4 µM | [14] 10.8 µM | [15] 26.6 µM | [16] 23.2 µM | [18] 31 µM

CC=Cc1ccc(OCC)c(O)c1
inactive: [1] | [2] | [3] | [4] | [5] | [6] | [7] | [9] | [10] | [11] | [12] | [13] | [19] | [14] | [15] | [16] | [17] | [18]

O=CN1CCOCC1
inactive: [1] | [2] | [3] | [4] | [5] | [6] | [7] | [9] | [10] | [11] | [12] | [13] | [19] | [14] | [15] | [16] | [17] | [18]

COc1cc(Cl)c(OC)cc1N
inactive: [1] | [2] | [3] | [4] | [5] | [6] | [7] | [9] | [10] | [11] | [12] | [13] | [20] | [14] | [15] | [16] | [17] | [18]

Reference: PubChem BioAssay (EPA / NIEHS)
